From PubChem BioAssay (NCI)
Compounds without any hit were thinned out: in the full panel of roughly 79,000, 15% have a hit. Active and inactive are the calls of the source. No stated cut-off is given here; in the data, active means growth inhibition above about 70%; inactive means the rest.

Assay: NCI Yeast Anticancer Drug Screen. Data for the mlh1 rad18 strain (AID 175)
Details: S. cerevisiae mlh1 rad18 strain growth inhibition, stronger effect = higher value; at 50.0 µM unless noted
Method in brief: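 A repair-deficient yeast strain is exposed to test compound, and growth is scored relative to vehicle-treated controls.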

Row | Compound | growth inhibition
1 | OCC1C(CO)C2CC1C1N=NN(c3ccccc3)C21 (stereo unspecified) | -13.3% (inactive)
2 | CCCCC(CC)OC(=O)c1ccccc1C (stereo unspecified) | -23.8% (inactive)
3 | OCCCCCSc1ccccc1 | 7.3% (inactive)
4 | CN(C=O)c1c(F)cc(N=Nc2ccccc2)cc1F | 9.7% (inactive)
5 | Cn1ccnc1C(O)(c1nccn1C)c1nccn1C | 16.2% (inactive)
6 | CCCCN=C(N)C(N)=NCCCC | -18.7% (inactive)
7 | COc1ccc2nc3cc(Cl)ccc3c(Nc3ccccc3-c3ccccc3Nc3c4ccc(Cl)cc4nc4ccc(OC)cc34)c2c1 | -27.8% (inactive)
8 | CCOC(=O)CON=c1c2ccccc2ccc2ccccc12 | -2.45% (inactive)
9 | O=C1CSC(c2ccc(F)cc2F)N1c1nncs1 (stereo unspecified) | 24.2% (inactive)
10 | O=C(O)c1cc(C(=O)C(=O)c2cc(C(=O)O)c(O)c3ccccc23)c2ccccc2c1O | -19.4% (inactive)
11 | Cc1ccc(S(=O)(=O)OCCOCCOS(=O)(=O)c2ccc(C)cc2)cc1 | 17.8% (inactive)
12 | CCCCN(CCCC)C(=N)c1ccccc1C | -3.35% (inactive)
13 | CCCCC(Sc1nn(C2OC(COC(=O)c3ccccc3)C(OC(=O)c3ccccc3)C2OC(=O)c2ccccc2)c(=O)[nH]c1=O)C(=O)OCC (stereo unspecified) | 7.45% (inactive)
14 | CC(=O)N1C(=O)CC23c4cccc([N+](=O)[O-])c4C(=O)N2CCCN13 (stereo unspecified) | 17.4% (inactive)
15 | CCN(CC)CCOC(=O)c1ccc(NC(=O)OCCOCCOC(=O)Nc2ccc(C(=O)OCCN(CC)CC)cc2)cc1 | 14.7% (inactive)
16 | O=C1OC(OC2CCCCC2)(c2ccccc2)c2ccccc21 (stereo unspecified) | -5.55% (inactive)
